Rows were chosen to be rich in hits. Some 3.6% of all compounds tested hit in one or more screens of this group.
VHR inh abs = VHR1 phosphatase inhibitors, primary screen, biochemical, absorbance, uHTS; actives 0.52% (n = 290,000); AID 1654, 2009; Dual specificity protein phosphatase 3 (Homo sapiens), P51452; recombinant VHR phosphatase, pNPP absorbance; inhibition, % at 13.3 µM; in the data active = inhibition above about 50%
Target sequence (P51452 whole entry, looked up): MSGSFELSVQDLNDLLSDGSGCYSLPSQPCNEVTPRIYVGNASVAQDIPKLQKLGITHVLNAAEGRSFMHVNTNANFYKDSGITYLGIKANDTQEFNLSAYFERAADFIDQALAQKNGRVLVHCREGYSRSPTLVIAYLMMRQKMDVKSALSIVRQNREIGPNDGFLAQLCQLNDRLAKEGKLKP
Mtb betalactam = beta-lactam sensitization of Mtb H37Rv, H37Rv | M. tuberculosis H37Rv growth with meropenem, percent inhibition | inhibition, % at 25 µM | actives 0.27% (n = 330,000); call rule not given here;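 also: growth measured after seven days incubation then overnight dye step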
Mtb hypoxia rep = PubChem AID 1159583. M. tuberculosis hypoxia-regulated fluorescent reporter, fluorescence. fluorescence inhibition, % (no concentration beside the values). actives 0.1% (n = 300,000); in the data active = fluorescence inhibition mostly above about 23%, no sharp cut-off; inactive = mostly below about 17%
GDH-TPI inh = GDH-TPI coupling enzyme inhibitors, primary screen, artefact control for M. tuberculosis FBA inhibitor project, biochemical, absorbance, full deck. GDH-TPI coupled enzyme counterscreen, NADH absorbance. actives 1.2% (n = 360,000). inhibition, % at 4.8 µM; in the data active = inhibition above about 30%
Mtb FBA inh = Mtb FBA enzyme inhibitors, primary screen, biochemical, fluorescence, strain H37Rv. purified M. tuberculosis FBA, fluorescence read-out. inhibition, % at 1 µM. actives 2.3% (n = 360,000); in the data active = inhibition above about 27%
Target sequence (P9WQA3 whole entry, looked up): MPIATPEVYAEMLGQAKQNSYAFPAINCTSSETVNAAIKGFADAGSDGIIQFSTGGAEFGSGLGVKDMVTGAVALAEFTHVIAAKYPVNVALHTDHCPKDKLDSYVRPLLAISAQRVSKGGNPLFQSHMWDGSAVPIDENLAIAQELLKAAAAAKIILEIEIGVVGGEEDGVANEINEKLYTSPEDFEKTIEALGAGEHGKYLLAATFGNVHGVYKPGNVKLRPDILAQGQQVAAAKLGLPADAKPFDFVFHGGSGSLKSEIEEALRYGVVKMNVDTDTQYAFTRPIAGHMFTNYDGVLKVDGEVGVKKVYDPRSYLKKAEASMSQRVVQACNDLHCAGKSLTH
Of the large screens only hits and unclear results are named; the others gave an inactive call.

CCCc1cc(=O)oc2cc(C)cc(OCc3nn[nH]n3)c12	Mtb FBA inh 128
COc1ccc(C2CC(=O)C=C(c3ccc4ncccc4c3)C2)cc1 (stereo unspecified)	none (no result: VHR inh abs, Mtb betalactam, GDH-TPI inh, Mtb FBA inh)
CC(=O)Nc1ccc(S(=O)(=O)Oc2ccc(C=N/N=C3/NC(=O)C(CC(=O)O)S3)cc2)cc1 (stereo unspecified)	none (no result: VHR inh abs, Mtb betalactam, GDH-TPI inh, Mtb FBA inh)
CC1CCN(Cc2c(C(=O)NN=Cc3cccc(C(F)(F)F)c3)nnn2-c2nonc2N)CC1	none (no result: VHR inh abs, Mtb betalactam, GDH-TPI inh, Mtb FBA inh)
COc1cc(/C=N/Nc2cc(C)nc(NS(=O)(=O)c3ccccc3)n2)ccc1O	GDH-TPI inh 54 (no result: Mtb hypoxia rep)
COc1ccc(CNc2oc(-c3cccc4ccccc34)nc2P(=O)(OC)OC)cc1	Mtb FBA inh active
O=C(C[C@H]1C[C@H](C(=O)N2CCOCC2)[C@@]2(CCC3CCCC3)c3[nH]c4cc(-c5ccco5)ccc4c3CCN2C1=O)NCCN1CCOCC1	Mtb FBA inh 41 (no result: VHR inh abs, Mtb betalactam)
CC(=NNC(=O)c1nnn(-c2nonc2N)c1-c1cccs1)c1cccc(O)c1	none (no result: VHR inh abs, Mtb betalactam, GDH-TPI inh, Mtb FBA inh)
COc1ccc(C(=O)c2c[nH]c(C(=O)NCCCn3ccnc3)c2)cc1	none
CC(=NN1CCN(c2ccccc2)CC1)c1ccncc1	none (no result: VHR inh abs, Mtb betalactam, GDH-TPI inh, Mtb FBA inh)
O=C1C=CN(Cc2ccccc2)C(c2ccccc2)C1 (stereo unspecified)	GDH-TPI inh 35 (no result: VHR inh abs)
CCOC(=O)c1cc(-c2cccs2)nc2c1c(C)nn2-c1ccccn1	GDH-TPI inh 37
CON=Cc1ccc(N2CCN(C(=O)c3ccc(C)cc3)CC2)c([N+](=O)[O-])c1	none (no result: VHR inh abs, Mtb betalactam, GDH-TPI inh, Mtb FBA inh)
Cc1cc(C)c(NC(=O)Cn2nnc(C(=O)NCc3ccco3)c2N)c(C)c1	GDH-TPI inh 33
COc1cc(C2OCC3C(c4ccc5c(c4)OCO5)OCC23)ccc1O (stereo unspecified)	none (no result: VHR inh abs, Mtb betalactam, GDH-TPI inh, Mtb FBA inh)
COc1ccccc1Nc1nc(NCCCN(C)C)nc(N)c1[N+](=O)[O-]	GDH-TPI inh 38.2
O=C(CCN1C(=O)c2ccccc2C1=O)NCc1ccc(F)cc1	none
COc1ccc2ccccc2c1/C=N\NC(=O)c1cccnc1	GDH-TPI inh 35.2 (no result: VHR inh abs, Mtb hypoxia rep)
Cn1c(N2CCOCC2)nc(-c2ccccc2)c1-c1ccccc1	Mtb FBA inh 103
Cc1cccc(-[n+]2c(C)cc(C)c3c(=O)[nH]c(=O)[nH]c32)c1	GDH-TPI inh 33, Mtb FBA inh active (no result: Mtb hypoxia rep)
CCn1cc(C(=O)O)c(=O)c2cc(F)c(N3CCNCC3)cc21	Mtb FBA inh 55.4 (no result: Mtb hypoxia rep)
Cc1cc2cc(CNC(=O)CC(C)C)ccc2n1C	VHR inh abs 55
CCCc1cc(=O)oc2c3c(cc(OCC(=O)NCc4ccncc4)c12)OC(C)(C)CC3	Mtb FBA inh active (no result: Mtb hypoxia rep)
CCOC(=O)C1C2COc3ccccc3C2N2C(=O)c3cc(Br)ccc3NC(=O)[C@@]12C (stereo partly specified)	none (no result: VHR inh abs, Mtb betalactam, GDH-TPI inh, Mtb FBA inh)
O=C(O)c1ccc(NN=C/C=C/c2ccc([N+](=O)[O-])o2)cc1	Mtb hypoxia rep 68 (no result: VHR inh abs, Mtb betalactam, GDH-TPI inh, Mtb FBA inh)
c1cc(-c2ccoc2)n2ccnc2c1	none (no result: VHR inh abs, Mtb betalactam, Mtb hypoxia rep)
COc1ccc(C=NNc2ccccc2C(=O)O)cc1	none (no result: VHR inh abs, Mtb betalactam, GDH-TPI inh, Mtb FBA inh)
COc1ccc(C=Nc2cccc3c(=O)[nH][nH]c(=O)c23)c2ccccc12	GDH-TPI inh 31
COc1cc(/C=C2/S/C(=N/S(=O)(=O)Cc3ccccc3)NC2=O)c([N+](=O)[O-])cc1OC	GDH-TPI inh 34
CCOC(=O)C(=CNc1ccc(N2CCOCC2)cc1)C(=O)OCC	GDH-TPI inh 63
COc1ccc(CN2CCC(=O)N(C(CO)Cc3ccccc3)CC2)cc1 (stereo unspecified)	none (no result: VHR inh abs, Mtb betalactam, GDH-TPI inh, Mtb FBA inh)
O=C(C1=CC(C2CC2)CC(OCCCCO)O1)N1CCN(Cc2ccccc2)CC1 (stereo unspecified)	none (no result: VHR inh abs, Mtb betalactam, GDH-TPI inh, Mtb FBA inh)
CNc1ccc(-c2ccccc2OC)cn1	Mtb FBA inh 114.2 (no result: VHR inh abs, Mtb betalactam, Mtb hypoxia rep)
Cn1c(=O)c(Cc2ccccc2)c(O)c2ccccc21	none
C#CCOCCOCCOCCNc1nc(N2CCN(C(=O)Cn3cc(CCCN=C(N)N)nn3)CC2)nc(N2CCN(C(=O)C(CCCCN)n3cc(CCCC)nn3)CC2)n1 (stereo unspecified)	none (no result: VHR inh abs, Mtb betalactam, GDH-TPI inh, Mtb FBA inh)
CCCCCCCC(=O)N1CCN(c2cc3c(cc2F)c(=O)c(C(=O)O)cn3CC)CC1	none
CC(O)C1CN=C(N)N1CCCCC1CCCCC1 (stereo unspecified)	none (no result: VHR inh abs, Mtb betalactam, GDH-TPI inh, Mtb FBA inh)
COC1OC2O[C@@]3(C)CCC4C(C)CCC(C1C)[C@@]24OO3 (stereo partly specified)	Mtb hypoxia rep 90 (no result: VHR inh abs, Mtb betalactam, GDH-TPI inh, Mtb FBA inh)
Cc1ccc(C)c(-n2c(=O)c(C#N)cc3c(=O)n4ccccc4nc32)c1	Mtb FBA inh 133.4
CN=Cc1nc(-c2ccccc2)oc1O	GDH-TPI inh 59.1 (no result: Mtb hypoxia rep)
O=C(Nc1ccccc1)C1=CC(c2ccccc2)CC(OCCCCO)O1 (stereo unspecified)	none (no result: VHR inh abs, Mtb betalactam, GDH-TPI inh, Mtb FBA inh)
Oc1ccc(C=NNC(=S)N2CCOCC2)cc1	none (no result: VHR inh abs, Mtb betalactam, GDH-TPI inh, Mtb FBA inh)
CC(=O)C1=C(C)Nc2ncnn2C1c1ccc(O)cc1 (stereo unspecified)	VHR inh abs 58.2
COc1ccc(/C=N/NC(=O)CSCc2ccc([N+](=O)[O-])cc2)cc1OC	GDH-TPI inh 40.7 (no result: Mtb hypoxia rep)
Cc1cccc(C=NNc2cn[nH]c(=O)c2Cl)c1	none (no result: VHR inh abs, Mtb betalactam, GDH-TPI inh, Mtb FBA inh)
COc1ccc2[nH]c(=O)cc(C(=O)O)c2c1	none
COc1ccc(C2CC(c3ccccc3)=NN2c2ccccc2)c(C(=O)O)c1OC (stereo unspecified)	Mtb FBA inh 197.3
COc1cc(/C=C2\S/C(=N/S(=O)(=O)Cc3ccccc3)NC2=O)c([N+](=O)[O-])cc1OC	GDH-TPI inh 33
O=C(O)c1cc(-c2ccccc2)nc2nc(N3CCCCC3)sc12	none (no result: GDH-TPI inh, Mtb FBA inh)
OCCC1CC(O)C(O)[C@]2(CCc3ccccc3CO2)O1 (stereo partly specified)	none (no result: VHR inh abs, Mtb betalactam, GDH-TPI inh, Mtb FBA inh)

Source: PubChem BioAssay (several laboratories)
